Screening data: PubChem BioAssay, several laboratories
Rows were chosen to be rich in hits. Some 27% of all compounds tested hit in one or more screens of this group.
CYP2C9 inh = inhibitors of human CYP2C9 | P11712 | CYP2C9 Supersomes, luciferin-H conversion, luminescence | inhibition, % at 5 µM | hit rate 20% among 96,000;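 active = blocking of liver enzyme CYP2C9 beyond about 50% at 5 µM, limit read from the data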
sEH inh = soluble epoxide hydrolase (human) inhibition; hit rate 0.34% among 91,000; P34913; recombinant human sEH enzymatic activity assay; AID 707; inhibition, % at 2 µM; in the data active = inhibition above about 80%
Target sequence (P34913 whole entry, looked up): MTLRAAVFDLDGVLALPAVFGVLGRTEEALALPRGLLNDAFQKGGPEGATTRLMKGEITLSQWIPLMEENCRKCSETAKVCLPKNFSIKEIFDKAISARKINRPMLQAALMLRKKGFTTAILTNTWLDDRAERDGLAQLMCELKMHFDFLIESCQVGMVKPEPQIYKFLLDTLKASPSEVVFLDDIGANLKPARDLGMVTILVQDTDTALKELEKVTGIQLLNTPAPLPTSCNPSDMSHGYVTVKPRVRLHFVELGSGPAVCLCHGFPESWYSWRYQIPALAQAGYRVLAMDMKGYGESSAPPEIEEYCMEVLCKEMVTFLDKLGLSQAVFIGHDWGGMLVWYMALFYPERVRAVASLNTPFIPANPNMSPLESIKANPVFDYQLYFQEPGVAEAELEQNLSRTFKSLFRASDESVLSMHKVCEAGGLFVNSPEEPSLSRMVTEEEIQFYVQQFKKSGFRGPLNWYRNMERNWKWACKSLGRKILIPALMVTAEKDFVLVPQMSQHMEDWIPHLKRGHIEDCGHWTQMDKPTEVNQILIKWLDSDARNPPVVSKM
CYP2C19 inh = blocks human cytochrome P450 2C19. CYP2C19 Supersomes, luciferin-H EGE luminescence, 30 min. inhibition, % at 5 µM. hit rate 21% among 96,000. AID 778;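 active = CYP2C19 inhibition above a set limit at 5 µM in the primary screen, cut at about 50% in these data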;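 also: plate controls were negative control wells for no effect and 2.5 mM tranylcypromine positive control for full effect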
sEH act = increases human soluble epoxide hydrolase activity. purified human sEH enzymatic activity, activator screen. activation, % at 2 µM. hit rate 0.04% among 91,000. AID 717; in the data active = activation above about 37%
CYP2C9 act = CYP2C9 (human) activation; P11712; recombinant CYP2C9, luciferin-H conversion, luminescence; stronger effect = higher value; factor 1 = untreated enzyme, 0 = blocked; activation factor at 5 µM; hit rate 1.4% among 96,000;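 active = activation factor of 2 or more for CYP2C9 at a 5 µM dose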;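 also: 0 = sulfaphenazole-blocked wells and 1 = vehicle-only wells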
CYP2C19 activ = increases human CYP2C19 enzyme activity. AID 1025. activation factor at 5 µM. 96,000 tested, under 10 active. recombinant CYP2C19, luciferin-H EGE luminescence; stronger effect = higher value; 0 = fully inhibited enzyme, 1 = untreated enzyme;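 active = activation factor of at least 2 at 5 µM in the primary screen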;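 also: 0 = wells with 2.5 mM tranylcypromine and 1 = vehicle-only wells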
* marks the source's active call; other numbers are inactive results; / = no result shown.

SMILES | CYP2C9 inh | sEH inh | CYP2C19 inh | sEH act | CYP2C9 act | CYP2C19 activ
COc1cccc2c1OC[C@@H](CO)[C@H]2N(C)C(=O)Nc1ccc(Cl)cc1Cl | -29 | / | 28 | / | 1.3 | 0.7
CCN1CCN(Cc2nc3c(c(=O)n(C)c(=O)n3C)n2Cc2cccc3ccccc23)CC1 | 8 | 13 | 6 | -10 | 0.9 | 0.9
Cc1cccc(-n2ncc3c(NCc4cccs4)ncnc32)c1 | 51* | -6 | 11 | 1 | 0.5 | 0.9
C(=N\c1ncnc2sccc12)/NOCc1ccccc1 | 56* | 54 | 84* | -53 | 0.4 | 0.2
NC(=O)NC(=O)CSc1cccc(C(F)(F)F)c1 | / | -1 | / | 3 | / | /
Cc1ccc(-n2c(SCC(=O)NC3CCCCC3)nc3c(c2=O)SCC3)cc1 | 8 | / | 24 | / | 0.9 | 0.8
Cc1cc(C)nc(N(C#N)Cc2ccccc2Cl)n1 | -177 | 10 | 68* | -11 | 2.8* | 0.3
COC(=O)C1(CCSC)NC(c2ccco2)C2C(=O)N(C)C(=O)C21 (stereo not drawn) | -6 | -9 | 60* | 9 | 1.1 | 0.4
O=C(c1ccc(CSCc2ccccc2F)o1)N1CCN(c2ccc(N3CCOCC3)nn2)CC1 | 50* | / | 60* | / | 0.5 | 0.4
Cn1c(=O)c2c(ncn2CC(=O)N2CCN(c3ccc(F)cc3)CC2)n(C)c1=O | 78* | -14 | 0 | 10 | 0.2 | 1
CCOC(=O)Cn1nc(-c2ccc(Cl)cc2)cc1N | 25 | -3 | 74* | 4 | 0.7 | 0.3
O=C(Cn1c(CSc2ccccc2)nc2ccccc21)Nc1ccccc1 | 74* | -1 | 51* | 2 | 0.3 | 0.5
O=C(CN1CCC(C(O)(c2ccccc2)c2ccccc2)CC1)Nc1cc(Cl)ccc1Cl | 65* | -11 | 17 | 12 | 0.4 | 0.8
O=C(CSC1=NCCS1)N1CCOCC1 | 30 | 3 | 8 | -1 | 0.7 | 0.9
CC(=O)NC1(c2cccc(F)c2)CCN(C(=O)Nc2ccc(C#N)cc2)CC1 | 4 | 10 | -9 | -8 | 1 | 1.1
CCCc1[nH]nc2c1C(CCc1ccccc1)C(C#N)=C(N)O2 (stereo not drawn) | 69* | -2 | 77* | 0 | 0.3 | 0.2
CN(C(=O)c1cccs1)c1ccccc1C(=O)O | -16 | 7 | -15 | -8 | 1.2 | 1.2
O=C(CN(Cc1ccccc1)S(=O)(=O)c1ccc2c(c1)OCCO2)Nc1ccc2c(c1)OCCO2 | 96* | / | 43 | / | 0 | 0.6
O=C(Nc1ccccc1N1CCOCC1)C1Cc2ccccc2CN1C(=O)c1ccco1 (stereo not drawn) | 67* | 8 | 51* | -7 | 0.3 | 0.5
Cn1c2ccccc2c2c(C(=O)N3CCN(c4ccccc4)CC3)cn(C3CCCC3)c(=O)c21 | 52* | 0 | 40 | 0 | 0.5 | 0.6
COc1ccccc1C(=O)N1CCN(S(=O)(=O)c2ccccc2)CC1 | 52* | 4 | 93* | -4 | 0.5 | 0.1
Cc1oc2c(c1C(=O)c1ccc(Cl)cc1)C(=O)C(=O)c1ccccc1-2 | 22 | 12 | 28 | -8 | 0.8 | 0.7
Cc1ccccc1-n1nnnc1SCc1ncc(-c2ccccc2)o1 | 82* | / | 31 | / | 0.2 | 0.7
CC(NS(=O)(=O)c1ccc(CCC(=O)NCc2cccnc2)cc1)c1ccccc1 (stereo not drawn) | 71* | 6 | 58* | -5 | 0.3 | 0.4
c1ccc(Cc2nnc3sc(-c4cccs4)nn23)cc1 | 55* | -9 | 60* | 15 | 0.5 | 0.4
SMILES | CYP2C9 inh | sEH inh | CYP2C19 inh | sEH act | CYP2C9 act | CYP2C19 activ
CCOC(=O)Cn1nnnc1CN(Cc1cccs1)Cc1cc2cc(C)cc(C)c2[nH]c1=O | -30 | 2 | 63* | -4 | 1.3 | 0.4
CCOc1ccc(NC2=NCC(=O)N2Cc2cccs2)cc1 | 14 | 3 | 6 | -1 | 0.9 | 0.9
Cc1[nH]c(=O)[nH]c(=O)c1S(=O)(=O)N1c2ccc(F)cc2CCC1C (stereo not drawn) | 16 | 6 | 44 | -8 | 0.8 | 0.6
COc1ccccc1N1CCN(C(=O)c2cc3n(n2)C(C(F)(F)F)CC(c2ccco2)N3)CC1 (stereo not drawn) | 59* | / | 6 | / | 0.4 | 0.9
O=C(c1ccccc1NS(=O)(=O)c1ccc(Br)s1)N1CCCC1 | 8 | 9 | 69* | -8 | 0.9 | 0.3
CCOC(=O)c1[nH]c(C)c(C(=O)OCC(=O)N2CCCCC2C)c1C (stereo not drawn) | 72* | 22 | 23 | -24 | 0.3 | 0.8
CCOC(=O)c1cnc(SC)nc1Sc1cc(Cl)ccc1Cl | 21 | -9 | -1 | 6 | 0.8 | 1
COC(=O)c1cccc(COC(=O)c2ccc(CS(=O)(=O)c3ccc(C)cc3)cc2)c1 | 77* | 8 | 9 | -9 | 0.2 | 0.9
Nc1nc2ccc(N3CCOCC3)cc2s1 | 8 | 7 | 11 | -8 | 0.9 | 0.9
O=c1oc2c(CN3CCOCC3)c(O)ccc2c2ccccc12 | -1 | / | 2 | / | 1 | 1
O=C(O)C1CCCCC1C(=O)Nc1cccc(Cl)c1Cl (stereo not drawn) | 5 | -8 | 9 | 9 | 1 | 0.9
COc1cccc(C2NC(=O)NC(C)=C2C(=O)Nc2cccc(C)c2C)c1 (stereo not drawn) | 2 | -8 | 12 | 5 | 1 | 0.9
CCCSc1nc(C)cc(C)c1C(N)=O | -12 | 4 | -24 | -4 | 1.1 | 1.2
COCCCNC(=O)CC(NS(=O)(=O)c1ccc(Cl)cc1)c1ccc(OC)cc1 (stereo not drawn) | -16 | -17 | 55* | 14 | 1.2 | 0.5
Cc1ccc(NC(=O)C2CCN(S(=O)(=O)c3cccc4cccnc34)CC2)nc1 | -46 | -9 | 68* | 11 | 1.5 | 0.3
N#C/C(C(=O)c1ccccc1)=C1/CCCCCN1 | -4 | 4 | 39 | -5 | 1 | 0.6
O=C(O)CSc1nc(-c2ccccc2)nc2c1oc1ccccc12 | 91* | 2 | 7 | -3 | 0.1 | 0.9
COc1ccc(OCC(=O)N2CCN(C(=O)Cc3ccccc3)CC2)cc1 | 16 | 0 | 36 | 1 | 0.8 | 0.6
Cc1ccc(S(=O)(=O)N2CCN(S(=O)(=O)c3ccc(C)cc3)C2)cc1 | 68* | -1 | 30 | 0 | 0.3 | 0.7
CC(=O)Nc1cc(-c2nn(C)c(=O)c3ccccc23)ccc1N1CCCCC1 | 57* | 0 | 20 | 3 | 0.4 | 0.8
COc1ccc(-n2c(COc3cccc(C)c3)nnc2SCC(=O)NCc2ccco2)cc1 | 21 | -8 | 28 | 6 | 0.8 | 0.7
Cc1nc(N2CCN(c3ccccc3)CC2)nc2c1C(=O)CC(C)C2 (stereo not drawn) | 7 | -1 | 13 | 0 | 0.9 | 0.9
Cc1cc(C)n(S(=O)(=O)c2ccc(C(C)(C)C)cc2)n1 | 36 | -5 | 76* | 8 | 0.6 | 0.2
C/C(CC(=O)Nc1cc(Cl)ccc1Cl)=N\NC(N)=S | 9 | -6 | 18 | 9 | 0.9 | 0.8
Cc1ccc(S(=O)(=O)NCC(=O)N(CCc2ccccc2)CC(=O)NCc2ccco2)cc1 | 53* | 8 | 72* | -6 | 0.5 | 0.3
CCn1c(SCCOc2ccc(Cl)cc2)nnc1-c1cccs1 | 90* | 1 | 96* | -2 | 0.1 | 0
COCCn1cc(C(=O)N2CCN(C)CC2)c2c3ccccc3n(C)c2c1=O | -1 | 8 | 0 | -9 | 1 | 1
